Assay results published in PubChem BioAssay.
“And” between values parts separate entries of the source, which are not always exact repeats. Identical values can stand only once. Results filed as inconclusive are left out. The source made the active and inactive calls. Unless noted, no rule for the calls is given here.

Legend:
[1] = blockers of polyQ-driven CASP3 activation – cell-based (AID 1583); details: polyglutamine-induced caspase-3 activation, cell assay; stronger effect = higher value;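 tested at 10 µM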
[2] = yeast 75Q aggregation reduction – 75Q-TubU reporter (AID 1593); details: Yeast 75Q polyglutamine aggregation reporter
[3] = blockers of cytochrome c efflux from mitochondria – biochemical, purified mitochondria (AID 1603); details: stronger effect = lower value;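 also: mouse liver mitochondria challenged with calcium chloride; signal normalized to the plate average as 100%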
[4] = polyglutamine aggregate formation blockers (AID 1604); details: polyglutamine-induced protein aggregation inhibition assay; stronger effect = higher value; tested at 2.5 µM
[5] = glutamate transport activators, MN-1 cells, MN-1 cell line (AID 1612); details: MN-1 motor neuron cells, stronger effect = higher value;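 also: tested at 1 µM final; 0% = mean of DMSO vehicle wells on each plate; positive means more glutamate uptake than control and negative means less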
[6] = 75Q-TubH aggregate inhibition, S. cerevisiae, yeast (AID 1616); details: S. cerevisiae 75Q-TubH polyglutamine aggregation suppression; stronger effect = higher value
[7] = compounds altering circadian rhythm period length – cell-based, LOPAC library, luminescence reporter (AID 2774); details: circadian reporter cells, at 7 µM, actives lie on both sides;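 also: values are relative to mean of DMSO wells on each plate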
[8] = compounds altering viability of human ES cells (AID 493140); details: human embryonic stem cell survival screen; stronger effect = higher value;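 also: cells exposed to compounds for four days before counting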
[9] = tested on: Hepatitis C virus NS3 helicase; assay: blockers of NS3h binding to ssDNA – biochemical, fluorescence polarization, LOPAC1280 library, primary screen (AID 687035; in the data active = inhibition above about 37%); details: Purified HCV NS3 helicase, Cy5-dT15 ssDNA binding fluorescence polarization; stronger effect = higher value; concentration not given here
[10] = compounds altering Cy5-DNA-NS3h complex signal – biochemical, LOPAC1280, artefact control for HCV NS3 helicase inhibitor project (AID 687037); details: Cy5-DNA-NS3h complex fluorescence interference counterscreen
[11] = viability loss in pontine glioma line – cell-based, JHH-DIPG-1, MIPE4.0, CellTiter-Glo, qHTS, dose response (AID 1347062; cut-off not given, nearly all actives have AC50 up to about 27 µM); details: JHH-DIPG-1 viability, CellTiter-Glo ATP luminescence
[12] = viability loss in pontine glioma line – cell-based, SU-DIPG-XXV, MIPE5.0, CellTiter-Glo, qHTS, dose response (AID 1347065; cut-off not given, nearly all actives have AC50 up to about 26 µM;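 also: cells exposed to compound for 48 hours before ATP readout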); details: CellTiter-Glo ATP luminescence
[13] = JHH-DIPG-1 glioma cell viability, MIPE5.0 library, CellTiter-Glo luminescence, qHTS (AID 1347067; cut-off not given, nearly all actives have AC50 up to about 26 µM;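 also: cells exposed to compound for 48 hours before readout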); details: JHH-DIPG-1 glioma viability, CellTiter-Glo ATP luminescence
[14] = blockers of cellular phospholipid synthesis – cell-based, LOPAC library, screen 4, primary screen (AID 1347384); details: animal cells, phospholipid biosynthesis inhibition screen; at 10 µM
[15] = biological target: NAD(+) hydrolase SARM1 (Homo sapiens) (UniProt Q6SZW1); assay: blocking NAD cleavage by SARM1 SAM-TIR – cell lysate, NAD-Glo luminescence (AID 1508614;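 active = compound whose remaining NAD level is above about 45 nM, limit read from the data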;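 also: higher remaining NAD means stronger inhibition of SARM1 NADase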); details: SAM-TIR HEK293T lysate NADase, at 1 µM, stronger effect = higher value
[16] = galactose survival enhancers in mitochondrial complex I cybrids – cell-based, galactose medium, ATP luminescence, primary screen (AID 1645843;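 active = z-score of at least 1.8 in each of two replicates, scored against plate mean and spread of sample wells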;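 also: positive z means more ATP and so rescue of galactose-driven cybrid death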); details: complex I mutant cybrid cells, 72 h, stronger effect = higher value
R275C/beta4 = assay: BK channel mutant inhibitors and activators – cell-based, U2OS BacMam, thallium flux, beta subunits, selectivity assay, profiling panel (AID 1259406;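 active = thallium flux through the channel raised or lowered by more than 3 SD from vehicle-only wells, actives on both sides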;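 also: initial slope of Thallos dye fluorescence rise after thallium is added; log ratio against the mean of 0.3% DMSO vehicle wells on the same plate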); details: U2OS BacMam BK variants, at 30 µM
R275C/Slo1WT/beta2 = assay: as above; details: U2OS BacMam BK variants, at 30 µM
[17] = growth inhibition of DIPG cells – cell-based, MIPE4.0 library, CellTiter-Glo luminescence, qHTS (AID 1347066; cut-off not given, nearly all actives have AC50 up to about 30 µM;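 also: cells exposed to compound for 48 hours before readout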); details: SU-DIPG-VI viability, CellTiter-Glo ATP luminescence
[18] = tested on: Neuropilin-2 / VEGF-C interaction (human); assay: small molecules blocking Neuropilin-2/VEGF-C interaction – biochemical, microplate binding format, z-score (AID 743281); details: microplate NRP2/VEGF-C binding assay; stronger effect = lower value

Sequence of NAD(+) hydrolase SARM1 (Homo sapiens) (Q6SZW1 whole entry, looked up): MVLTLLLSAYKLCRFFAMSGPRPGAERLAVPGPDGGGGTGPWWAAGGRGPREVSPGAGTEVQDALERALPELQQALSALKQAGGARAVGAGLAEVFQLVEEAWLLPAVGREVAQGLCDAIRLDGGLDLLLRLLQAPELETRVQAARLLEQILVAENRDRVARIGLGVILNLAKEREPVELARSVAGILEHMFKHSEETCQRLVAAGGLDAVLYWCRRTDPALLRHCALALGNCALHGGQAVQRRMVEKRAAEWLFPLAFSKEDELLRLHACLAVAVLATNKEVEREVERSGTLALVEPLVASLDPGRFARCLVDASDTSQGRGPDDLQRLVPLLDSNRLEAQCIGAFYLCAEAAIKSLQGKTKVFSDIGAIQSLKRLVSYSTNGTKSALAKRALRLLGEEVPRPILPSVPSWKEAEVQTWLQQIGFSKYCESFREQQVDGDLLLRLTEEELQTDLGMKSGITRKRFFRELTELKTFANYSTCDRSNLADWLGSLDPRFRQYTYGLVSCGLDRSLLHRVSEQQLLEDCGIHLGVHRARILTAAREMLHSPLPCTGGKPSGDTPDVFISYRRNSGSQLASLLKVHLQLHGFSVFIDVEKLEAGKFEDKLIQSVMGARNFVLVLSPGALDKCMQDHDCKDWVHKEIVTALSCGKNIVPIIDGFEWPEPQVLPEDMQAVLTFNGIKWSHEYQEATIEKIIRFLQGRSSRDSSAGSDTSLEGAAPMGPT

SMILES	inhibition [1] [%]	score [2]	cytochrome c release ratio [3]	inhibition of aggregation [4] [%]	glutamate uptake change [5] [%]	aggregation suppression score [6]	period change [7]	survival [8]	inhibition [9]	fluorescence ratio (interference) [10]	outcome [11]	outcome [12]	outcome [13]	outcome [14]	remaining NAD [15]	z-score [16]	log fold change Tl+ flux (R275C/beta4)	log fold change Tl+ flux (R275C/Slo1WT/beta2)	outcome [17]	z-score [18]
CN(C)c1nc(N(C)C)nc(N(C)C)n1	-2.79	1.33	1.53	78.1	20.9	1.21	-0.095 h (inactive)	2.92 (inactive)	0% (inactive)	0.9 (inactive)	inactive	inactive	inactive	inactive	10 nM (inactive)	0.975 (inactive) and 0.76 (inactive) and 0.825 (inactive)	-0.000902 (inactive)	0.0129 (inactive)		
COC(=O)[C@H](c1ccccc1Cl)N1CCc2sccc2C1	62	1.18	0.98	77.8	-7.57	1.88					inactive	inactive	inactive		10 nM (inactive)	-0.555 (inactive) and -0.06 (inactive)	-0.038 (inactive)	-0.0324 (inactive)	inactive	
O=c1ccc2ccc(O)c(O)c2o1							0.03 h (inactive)		0% (inactive)	1.1 (inactive)	inactive			inactive		-0.93 (inactive)				
Cc1cccc(C)c1NC(=O)C1CCCCN1C (configuration not stated)															10 nM (inactive)	0.56 (inactive)	-0.0225 (inactive)	-0.0173 (inactive)		-0.136 (inactive)
CCCCC(=O)N(Cc1ccc(-c2ccccc2-c2nn[nH]n2)cc1)[C@H](C(=O)O)C(C)C															10 nM (inactive)		0.0104 (inactive)	0.0346 (inactive)		-0.0697 (inactive)
O=[N+]([O-])c1cccc2cn[nH]c12							-0.295 h (inactive)		-1% (inactive)	1 (inactive)				inactive		0.295 (inactive) and 0.3 (inactive) and -0.14 (inactive)	0.0112 (inactive)	-0.00893 (inactive)		-0.0317 (inactive)
CCc1ccc(CCOc2ccc(CC3SC(=O)NC3=O)cc2)nc1 (configuration not stated)											inactive	inactive	inactive		10 nM (inactive)	0.365 (inactive) and 1.53 (inactive)	-0.028 (inactive)	-0.0116 (inactive)	inactive	0.637 (inactive)
CC(C)NCC(O)COc1ccc(CC(N)=O)cc1 (configuration not stated)	16.6	1.42	0.86	-11.1	-9.65	1.39	0.015 h (inactive)	4.33 (inactive)	-1% (inactive)	0.9 (inactive)				inactive	10 nM (inactive)		0.0424 (inactive)	0.0165 (inactive)		
CC(C)NCC(O)COc1cccc2ccccc12 (configuration not stated)	-12.7	1.12	1.04	62.1	4.46	0.965	-0.115 h (inactive)	5.92 (inactive) and 9.92 (inactive) and 3.58 (inactive)	-4% (inactive)	1 (inactive)				inactive	10 nM (inactive)		0.00549 (inactive)	-0.0153 (inactive)		
CC(C(=O)O)c1ccc(-c2ccccc2)c(F)c1 (configuration not stated)	20.8	0	0.68	29	14.1	0.00404		4.67 (inactive)			inactive	inactive	inactive		10 nM (inactive)		0.0279 (inactive)	0.0126 (inactive)	inactive	-0.82 (inactive)
